LYPLA2 inh = blocks human lysophospholipase 2, a PME1 counter-screen; O95372; recombinant LYPLA2, FP-Rh probe fluorescence polarization; inhibition, % at 5.9 µM; 320,000 compounds, 0.38% hits; AID 2177;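 active means inhibition above the screen-wide mean plus 3 SD, limit set per campaign, cut at about 26% in these data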;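 further: 0% = LYPLA2 with DMSO and 100% = wells lacking LYPLA2 enzyme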
PAFAH1B2 FP inh = blocks human PAF acetylhydrolase 1b catalytic subunit 2 | P68402 | recombinant PAFAH1B2, FP-rhodamine activity probe, fluorescence polarization | inhibition, % at 3.39 µM | 340,000 compounds, 1.2% hits | AID 492953;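 active means inhibition above the mean of all tested compounds plus 3 SD, cut at about 24% in these data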;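 further: 0% = enzyme with DMSO and 100% = wells lacking PAFAH1B2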
pPAFAH inh = pPAFAH (human) enzyme inhibition; Q13093; recombinant pPAFAH, FP-rhodamine probe fluorescence polarization; inhibition, % at 3.39 µM; 330,000 compounds, 1.5% hits; AID 463082;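 active means inhibition above the mean inhibition across the screen plus 3 SD, cut at about 25% in these data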;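 further: inhibitors block binding of the rhodamine activity-based probe so polarization drops; 0% = enzyme with DMSO and 100% = wells lacking pPAFAH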
Target sequence (Q13093 whole entry, looked up): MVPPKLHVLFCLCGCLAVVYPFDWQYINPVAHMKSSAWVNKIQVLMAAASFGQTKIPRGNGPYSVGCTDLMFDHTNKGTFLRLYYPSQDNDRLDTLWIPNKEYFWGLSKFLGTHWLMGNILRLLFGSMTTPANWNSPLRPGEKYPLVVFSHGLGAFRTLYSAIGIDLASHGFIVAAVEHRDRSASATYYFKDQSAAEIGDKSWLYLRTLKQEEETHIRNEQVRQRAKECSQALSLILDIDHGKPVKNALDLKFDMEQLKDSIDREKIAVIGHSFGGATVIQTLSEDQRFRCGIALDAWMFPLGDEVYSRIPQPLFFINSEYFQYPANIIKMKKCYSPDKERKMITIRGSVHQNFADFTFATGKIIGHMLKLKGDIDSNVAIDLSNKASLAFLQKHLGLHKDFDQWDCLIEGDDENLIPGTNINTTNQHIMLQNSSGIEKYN
PAFAH1B3 inh = PAFAH1B3 (human) inhibition; recombinant PAFAH1B3, FP-rhodamine probe, fluorescence polarization; 340,000 compounds, 0.28% hits; Q15102; inhibition, % at 3.39 µM;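 active means inhibition above the screen-wide average of all tested compounds plus 3 SD, cut at about 25% in these data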;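 further: 0% = enzyme with DMSO only and 100% = wells lacking PAFAH1B3 protein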
LYPLA1 inh = blocks human lysophospholipase 1, a PME1 counter-screen | O75608 | recombinant LYPLA1, FP-Rh probe fluorescence polarization | inhibition, % at 5.9 µM | 320,000 compounds, 0.16% hits;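 active means inhibition above the mean of all tested compounds plus 3 SD, set per campaign, cut at about 14% in these data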;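 further: inhibitors block serine hydrolase probe labeling of LYPLA1 so polarization falls; 0% = enzyme with DMSO and 100% = wells lacking LYPLA1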
PAFAH2 FP inh = PAFAH2 (human) inhibition. recombinant PAFAH2, FP-rhodamine activity probe, fluorescence polarization. 340,000 compounds, 0.99% hits. inhibition, % at 3.39 µM. Q99487. AID 492956;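 active means inhibition above the mean over all tested compounds plus 3 SD, cut at about 30% in these data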;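 further: inhibitors block probe labeling of enzyme so polarization drops; 0% = enzyme with DMSO and 100% = wells lacking PAFAH2 protein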
The depositor's hits bear a star; x = not tested or not shown. In the library only some 2.9% were active in any assay of this set; here they are far more common.

SMILES	LYPLA2 inh	PAFAH1B2 FP inh	pPAFAH inh	PAFAH1B3 inh	LYPLA1 inh	PAFAH2 FP inh
CCCCCC#CCC#CCC#CCC#CCCCC(=O)O	10	x	61*	x	0	x
Cc1cc(C)cc(NC(=O)Nc2ccc(N3CCCCC3)cc2)c1	1	x	5	x	-1	x
COc1cccc(CN(C)C(=O)COc2ccc(C(=O)c3ccc(Cl)cc3)cc2)c1OC	17	2	28*	-2	0	5
Cc1ccc(C)c(S(=O)(=O)N2CCN(C(=O)c3ccc4ccccc4n3)CC2)c1	4	8	3	2	-2	-3
O=C(CN(Cc1ccc(Cl)cc1)C(=O)CN1C(=O)COc2ccccc21)NC1CCCC1	-16	0	8	3	-4	12
O=C1C=CC(=C(c2ccc(O)cc2)c2ccc(O)cc2)C=C1	-2	24*	5	10	0	-1
O=C(Cc1ccc(F)cc1)N/N=C/c1ccc(-c2ccc(Cl)c(C(=O)O)c2)o1	4	2	7	6	-1	1
CCc1cc(C(=O)N2CCCC(CCC(=O)N3CCN(c4ccccn4)CC3)C2)no1 (stereo unspecified)	-3	5	-2	13	2	4
CN1CCN(S(=O)(=O)c2ccc(-c3ccc(Cl)cc3)cc2)CC1	4	2	-1	-2	2	-3
O=C1NC(c2ccccc2)=CC(c2ccccc2O)N1 (stereo unspecified)	3	4	4	2	4	-3
Nc1nc(-c2ccccc2)cs1	5	39*	2	6	6	0
Cc1cc(SCC2=NNC(=O)C2)c(Cl)cc1Cl	1	4	28*	10	0	-7
O=S(=O)(Nc1ccc2c(c1)nc1n2CCN(Cc2ccccc2)C1)c1ccccc1	-9	8	26*	-8	-10	8
CCOC(=O)c1ccc2[nH]c(C)c(C)c2c1	-5	4	10	13	3	2
Cc1ccc(S(=O)(=O)Oc2cccc([N+](=O)[O-])c2)cc1	x	25*	x	-2	x	1
CCCCOc1ccc(CN(CCO)CCO)cc1[N+](=O)[O-]	1	-2	0	-1	4	1
Cc1cc(C)nc(SCc2ccc(C(=O)N/N=C/c3ccc(C(=O)O)cc3)cc2)n1	2	-3	3	10	-6	-4
Cc1ccnc(SCCn2c(N3CCN(c4ccccc4)CC3)nc3c2c(=O)[nH]c(=O)n3C)n1	0	3	1	-10	2	3
CCCCCCCCCS(=O)(=O)N/N=C/c1cccc([N+](=O)[O-])c1	3	28*	21	11	-1	18
C[C@H](NC(=O)c1nc[nH]c1C(=O)NCC(=O)OCc1ccccc1)c1ccccc1	4	34*	12	2	-2	1
O=C1/C(=C\c2cc(Cl)c(O)c(Cl)c2)SC(=S)N1Cc1ccccc1	x	-45	x	-72	x	-78
C=CCNC(=O)CSCc1ccc(Br)cc1	0	27*	1	2	-2	2
Cn1c(=O)c2c(nc(N3CCOCC3)n2CC(=O)C23CC4CC(CC(C4)C2)C3)n(C)c1=O	-3	27*	3	11	0	-5
N=C(N)c1ccc(N=Nc2c(O)ccc3c2[nH]c2ccccc23)cc1	x	31*	x	9	x	10
COc1ccc(NS(=O)(=O)c2ccc(NC(=O)C(CCSC)NC(N)=O)cc2)cc1 (stereo unspecified)	-3	3	31*	-2	1	-6
COc1cc(/C=C/C(=O)OCC(=O)Nc2ccc(C)cc2[N+](=O)[O-])ccc1O	5	14	0	10	1	22
O=C(OCc1c(-c2ccccc2)ncc2ccccc12)c1ccco1	x	5	32*	6	x	2
CC1=C(C)/C(=N/OC(=O)c2cccc([N+](=O)[O-])c2)C=CC1=O	-2	-2	-5	1	-6	1
CC(C)(C)OC(=O)N[C@@H](Cc1c[nH]c2ccccc12)c1nnc(SCC(N)=O)o1	9	6	4	0	3	5

Screening data deposited in PubChem BioAssay by The Scripps Research Institute Molecular Screening Center.
